These results are taken from PubChem BioAssay.

Calls of active or inactive are those of the source.

Test [1] concerns Human papillomavirus type 1a protein E7 (residues 44-93). As to the kind of experiment: small molecules binding HPV E7 44-93 – biochemical, small-molecule microarray, residues 44-93, 635 nm fluorescence, primary screen (AID 1108).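 Further: E7 fragment applied at 1 µg/mL in TBST for 1 h at 4 C; score combines spot fluorescence with its signal to noise ratio.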 The following applies: fluorescence 635 nm, higher = more signal.
The nature of test [2]: hepatitis C replication reporter changes, two-sided – Huh7 cells, luciferase reporter, HCV replication inhibitor project, primary screen (AID 1109).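 Further: huh7 hepatoma cells harbouring a luciferase neomycin HCV replicon reporter; luciferase luminescence as measure of HCV replicon replication; test concentration not given here.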 The following applies: Huh7 HCV replicon luciferase reporter, 48 h; higher = more signal.
Test [3] concerns the target Left-right determination factor 2 (Homo sapiens) (UniProt O00292). The experiment in a line: small molecules binding LEFTY2 protein – biochemical, small-molecule microarray, 635 nm fluorescence scan, primary screen (AID 1110). The conditions noted are these: higher = more signal.
The target in test [4] is Calmodulin-1 (Homo sapiens) (UniProt P0DP23). The experiment in a line: small molecules binding calmodulin-1 with EGTA – biochemical, small-molecule microarray, Cy5-labelled CALM1, profiling panel (AID 1111).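 Further: labelled calmodulin applied in Tris saline Tween buffer holding calcium plus EGTA and DTT.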 The conditions noted are these: Cy5-CALM1 binding fluorescence, higher = more signal.
For test [5] the target is unchanged. As to the kind of experiment: small molecules binding Ca-loaded calmodulin-1 – biochemical, small-molecule microarray, Cy5-labelled CALM1, plus calcium, artefact control for SMM control-protein annotation, profiling panel (AID 1112).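 Further: score merges spot fluorescence with signal to noise from triplicate slides.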 The conditions noted are these: Cy5-CALM1 binding fluorescence, higher = more signal.
Test [6] is described as follows: probe aWnt5a binding to arrayed compounds – biochemical, biotinylated probe, 635/667 nm fluorescence, primary screen (AID 1113).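 Further: score merges 667 nm fluorescence intensity with signal-to-noise per printed feature.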 The conditions noted are these: small-molecule microarray, higher = more signal.
The nature of test [7]: probe aShh binding to arrayed compounds – biochemical, biotinylated probe, 635/667 nm fluorescence, primary screen (AID 1114).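 Further: probe is biotin-labelled aShh protein from a stem cell growth factor screen; measures binding of labelled protein to compounds printed on the slide; score merges feature fluorescence at 667 nm with signal-to-noise.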 The following applies: small-molecule microarray, higher = more signal.
Test [8] can be described thus: probe aNog binding to arrayed compounds – biochemical, biotinylated probe, 635/667 nm fluorescence, primary screen (AID 1115).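 Further: probe is biotinylated aNog protein used at 0.15 µg/mL for 1 h at 4 C; z-score combines 667 nm fluorescence of each spot with its signal to noise.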 The conditions noted are these: small-molecule microarray, higher = more signal.
Test [9] deals with Torsin-1A-interacting protein 1 (Homo sapiens) (UniProt Q5JTV8). The experiment in a line: compound microarray binding of lysate hLAP1 – cell lysate, small-molecule microarray, COS7 lysate, 635/667 nm fluorescence, primary screen (AID 1116). The following applies: 635 nm fluorescence, higher = more signal.
Chain of Torsin-1A-interacting protein 1 (Homo sapiens) (Q5JTV8 whole entry, looked up): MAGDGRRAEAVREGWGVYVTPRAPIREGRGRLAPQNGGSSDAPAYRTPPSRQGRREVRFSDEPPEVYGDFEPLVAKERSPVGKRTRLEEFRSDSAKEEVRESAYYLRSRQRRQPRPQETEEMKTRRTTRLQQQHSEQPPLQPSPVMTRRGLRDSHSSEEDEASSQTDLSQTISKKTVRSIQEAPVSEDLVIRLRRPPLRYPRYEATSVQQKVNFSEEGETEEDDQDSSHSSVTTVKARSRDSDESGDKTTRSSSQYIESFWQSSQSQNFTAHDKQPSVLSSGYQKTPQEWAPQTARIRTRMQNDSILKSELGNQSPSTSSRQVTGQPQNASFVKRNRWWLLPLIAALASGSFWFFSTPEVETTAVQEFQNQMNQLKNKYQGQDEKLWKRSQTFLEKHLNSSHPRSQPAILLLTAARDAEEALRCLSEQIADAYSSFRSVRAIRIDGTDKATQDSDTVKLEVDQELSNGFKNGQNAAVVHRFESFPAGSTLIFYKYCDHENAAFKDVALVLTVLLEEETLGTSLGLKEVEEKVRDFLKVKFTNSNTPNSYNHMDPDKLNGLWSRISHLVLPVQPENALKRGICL
Test [10] deals with Alpha-bungarotoxin (Bungarus multicinctus) (UniProt P60615). The experiment in a line: compounds binding labelled alpha-BTX control protein – biochemical, small-molecule microarray, Alexa647 label, 635/667 nm fluorescence, artefact control for SMM control protein annotation, profiling panel (AID 1117). The following applies: alpha-BTX-A647 binding fluorescence, higher = more signal.
Chain of Alpha-bungarotoxin (Bungarus multicinctus) (P60615 whole entry, looked up): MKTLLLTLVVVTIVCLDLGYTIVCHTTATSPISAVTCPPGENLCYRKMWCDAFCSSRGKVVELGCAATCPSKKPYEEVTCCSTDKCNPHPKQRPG

The target of another test is Albumin (Bos taurus) (UniProt P02769). The experiment in a line: compounds binding labelled BSA control protein – biochemical, small-molecule microarray, Alexa647 label, 635/667 nm fluorescence, artefact control for SMM control protein annotation, profiling panel (AID 1118).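 Further: score merges 667 nm emission intensity and signal-to-noise per printed compound spot.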 The conditions noted are these: BSA-A647 binding, fluorescence 635 nm, higher = more signal.
Chain of Albumin (Bos taurus) (P02769 whole entry, looked up): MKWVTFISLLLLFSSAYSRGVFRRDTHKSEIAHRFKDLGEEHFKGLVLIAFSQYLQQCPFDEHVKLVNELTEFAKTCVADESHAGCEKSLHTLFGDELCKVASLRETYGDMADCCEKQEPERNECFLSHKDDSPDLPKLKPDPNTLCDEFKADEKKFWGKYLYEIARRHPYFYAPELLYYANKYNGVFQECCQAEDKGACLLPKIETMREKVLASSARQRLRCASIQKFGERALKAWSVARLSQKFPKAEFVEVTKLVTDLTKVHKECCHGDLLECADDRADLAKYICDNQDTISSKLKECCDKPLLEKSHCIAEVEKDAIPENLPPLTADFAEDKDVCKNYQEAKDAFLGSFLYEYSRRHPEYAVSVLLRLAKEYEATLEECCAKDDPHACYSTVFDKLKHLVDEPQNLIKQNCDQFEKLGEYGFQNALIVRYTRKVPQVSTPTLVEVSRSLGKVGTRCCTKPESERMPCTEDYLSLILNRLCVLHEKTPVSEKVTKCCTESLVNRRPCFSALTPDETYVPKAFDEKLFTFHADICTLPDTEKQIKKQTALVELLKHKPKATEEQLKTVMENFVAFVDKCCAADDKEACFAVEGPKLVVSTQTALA
The nature of test [11]: probe aXIP binding to arrayed compounds – biochemical, NeuroSMM set, 635/667 nm fluorescence, primary screen (AID 1119).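 Further: probe is the protein aXip251-270 applied at 1 µg/mL to compound-printed slides; binding of probe to printed compounds measured as 667 nm fluorescence plus signal to noise.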 The conditions noted are these: small-molecule microarray, higher = more signal, called active from +8 up or from −8 down.
A short description of test [12]: probe aNOTCH3 binding on compound microarray – biochemical, small-molecule microarray, 635/667 nm fluorescence, primary screen (AID 1120).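 Further: probe is a biotin-tagged antibody raised against NOTCH3 rather than NOTCH3 protein; score merges spot fluorescence near 667 nm with spot signal to noise.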 The conditions noted are these: higher = more signal.
Test [13] in a line: probe aNOTCH2 binding on compound microarray – biochemical, small-molecule microarray, 635/667 nm fluorescence, primary screen (AID 1121).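 Further: score merges feature fluorescence read at 667 nm with its signal to noise.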 The following applies: higher = more signal.
In test [14] the target is Carbonic anhydrase 2 (Homo sapiens) (UniProt P00918). The experiment in a line: compounds binding carbonic anhydrase 2 – biochemical, small-molecule microarray, Alexa647-labelled CAII, profiling panel (AID 1122). The conditions noted are these: CAII-A647 binding fluorescence, higher = more signal.
Test [15] can be described thus: COS7 lysate on small-molecule microarray, probe aHis, 635 nm (AID 1123).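 Further: z-score combines 667nm fluorescence intensity with signal-to-noise per printed compound spot.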 The conditions noted are these: COS7 cell lysate, fluorescence, higher = more signal.
A short description of test [16]: probe aLAP1 signal on lysate-treated microarray – cell lysate, small-molecule microarray, COS7 lysate, primary screen (AID 1124).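 Further: lysate comes from COS7 cells expressing LAP1 and is applied at 0.3 µg/mL; score merges spot fluorescence near 667 nm with signal-to-noise over triplicate slides.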 The following applies: probe aLAP1, fluorescence, higher = more signal.
For a further test, the system named is Sam68 (KHDRBS1). The experiment in a line: compounds binding KHDRBS1 protein – biochemical, small-molecule microarray, 635 nm fluorescence, primary screen (AID 1125).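 Further: score merges 667 nm channel intensity with signal to noise over triplicate slides.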 The following applies: higher = more signal.
Test [17] concerns Chordin-like protein 2 (CHRDL2). As to the kind of experiment: compounds binding chordin-like 2 – biochemical, small-molecule microarray, 635 nm fluorescence, primary screen (AID 1126).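 Further: printed compound slides probed with Chrdl2 protein at 4 µg/mL for 1 h at 4 C; score merges 667 nm emission intensity with signal to noise over three replicate slides.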 The conditions noted are these: fluorescence 635 nm, higher = more signal.
The target of test [18] is Concanavalin-A (Canavalia ensiformis) (UniProt P02866). As to the kind of experiment: compounds binding concanavalin A lectin – biochemical, small-molecule microarray, Alexa647 label, 635 nm, artefact control for SMM control protein annotation, primary screen (AID 1127).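 Further: z combines 667 nm emission intensity with signal-to-noise across three replicate slides.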 The following applies: ConA-A647 binding fluorescence, higher = more signal.
Chain of Concanavalin-A (Canavalia ensiformis) (P02866 whole entry, looked up): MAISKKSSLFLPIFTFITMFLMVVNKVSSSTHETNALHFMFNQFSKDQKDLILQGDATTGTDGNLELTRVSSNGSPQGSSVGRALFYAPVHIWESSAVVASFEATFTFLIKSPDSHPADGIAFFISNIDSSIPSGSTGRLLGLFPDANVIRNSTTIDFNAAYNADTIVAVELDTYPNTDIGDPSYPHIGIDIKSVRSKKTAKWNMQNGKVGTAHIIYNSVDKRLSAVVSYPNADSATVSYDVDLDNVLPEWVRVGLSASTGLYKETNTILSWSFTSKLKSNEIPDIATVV

Chain of Left-right determination factor 2 (Homo sapiens) (O00292 whole entry, looked up): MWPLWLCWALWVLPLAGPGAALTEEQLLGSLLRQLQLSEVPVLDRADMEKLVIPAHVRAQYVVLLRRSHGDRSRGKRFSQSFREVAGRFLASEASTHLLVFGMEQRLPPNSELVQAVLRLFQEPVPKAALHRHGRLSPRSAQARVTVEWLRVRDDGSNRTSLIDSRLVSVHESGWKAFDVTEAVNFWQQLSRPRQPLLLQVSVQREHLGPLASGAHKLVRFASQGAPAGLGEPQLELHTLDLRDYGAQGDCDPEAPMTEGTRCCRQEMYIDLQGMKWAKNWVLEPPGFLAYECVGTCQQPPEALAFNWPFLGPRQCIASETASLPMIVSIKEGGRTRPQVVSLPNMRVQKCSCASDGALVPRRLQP

Consider `CC(CCC(=O)OC[C@H]1O[C@H](C#Cc2ccccc2)C=C[C@@H]1Oc1ccc(C)cc1)=NO[C@H](C)c1cn([C@@H]2COC[C@H]2O)nn1`, for which the composite z-score was -0.231 in test [1]; 0.431 in test [3]; -0.411 in [4]; -0.208 in [5]; -0.0512 in test [6]; -0.138 in [7]. Besides, the composite z-score in [8] is 0.354; in [9], -0.465; in test [10], -0.493; in the test with Albumin (Bos taurus), -0.115; in test [12], -0.0697; in test [13], -0.125. Moreover, the composite z-score was -0.129 in test [14]; -0.235 in test [15]; 0.0502 in [16]; -0.0882 in the test with Sam68 (KHDRBS1); 0.308 in test [17]; -0.785 in test [18]. Further, the z-score in test [2] is -1.66. In addition, the composite Z-score in test [11] was -0.166 (inactive).
With `CCOC(=O)[C@H](Cc1ccccc1)NC(=O)CCC1CC(OC(=O)NCc2cccc3ccccc23)CC2(CCCC(COC(=O)NCCc3ccccc3OC)O2)O1` (stereo not given in full), the composite z-score in test [1] is 0.881; in [3], 0.584; in test [4] it was 0.38; in test [5], -0.298; in test [6] it was -0.195; in test [7], 0.191. Besides, the composite z-score in test [8] was -0.138; in [9], 0.135; in [10], 0.635; in the test with Albumin (Bos taurus), 0.49; in test [12] it was 0.121; in test [13], -0.126. Moreover, the composite z-score in test [14] is 0.224; in test [15] it was 0.474; in [16], -0.114; in the test on Sam68 (KHDRBS1), 1.19; in test [17], 0.241; in [18] it was 0.879. In test [2], this molecule registered a z-score of -1.06. For the same molecule, the composite Z-score in [11] was -0.564 (inactive).
Regarding `CCOC(=O)[C@H](CC(C)C)NC(=O)CCC1CC(OC(=O)NCc2ccc3c(c2)OCO3)CC2(CCCC(COC(=O)NCCOC)O2)O1` (stereo not given in full), the composite z-score is 0.522 in test [1]; 0.249 in test [3]; 0.221 in test [4]; -0.491 in [5]; -0.0792 in test [6]; -0.2 in test [7]. The composite z-score in test [8] is -0.0615; in test [9], 0.956; in test [10], 1.05; with Albumin (Bos taurus), -0.398; in [12], 0.0208; in test [13], -0.166. For the same molecule, the composite z-score stood at 0.152 in test [14]; 0.57 in test [15]; 0.0898 in [16]; 0.911 in the test with Sam68 (KHDRBS1); 0.293 in [17]; 0.858 in test [18]. Moreover, the z-score in test [2] is -0.322. Further, the composite Z-score in test [11] was -0.0756 (inactive).
For `CC(C)=CCCC(C)=CCON=C1C[C@@H](O)[C@@H](O)[C@@H]2[C@@H]3C(=O)N([C@@H](C)c4ccccc4)C(=O)[C@@H]3CC[C@@H]12`, the composite z-score is 0.257 in test [1]; 0.898 in test [3]; -0.544 in [4]; -0.406 in [5]; -0.012 in test [6]; -0.289 in test [7]. The composite z-score in test [8] is -0.247; in test [9], 0.222; in test [10] it was 0.551; with Albumin (Bos taurus), 0.0686; in test [12] it was -0.0311; in test [13] it was -0.0194. Moreover, the composite z-score in [14] is 0.043; in test [15], 0.157; in test [16], 0.0404; with Sam68 (KHDRBS1), 0.121; in test [17], 1.04; in [18], 0.6. Also, the z-score in test [2] worked out at 0.0308. The composite Z-score in test [11] was -0.283 (inactive).
In the case of `CCOC(=O)CCN1C(=O)[C@H]2[C@H]3[C@H](O)[C@H](O)CC(=NOCC=C(C)CCC=C(C)C)[C@H]3CC[C@H]2C1=O`, the composite z-score in [1] was -0.11; in test [3] it was 0.199; in [4], -0.38; in [5] it was -0.488; in [6], -0.103; in [7], -0.221. Besides, the composite z-score is -0.1 in [8]; -0.393 in [9]; 0.271 in test [10]; -0.269 with Albumin (Bos taurus); 0.179 in test [12]; -0.167 in test [13]. The composite z-score is -0.276 in test [14]; -0.405 in test [15]; -0.192 in test [16]; 0.458 with Sam68 (KHDRBS1); -0.178 in test [17]; 0.116 in test [18]. In test [2], this molecule registered a z-score of -0.409. Also, in test [11], the composite Z-score was -0.113 (inactive).
As to `CCN1C(=O)[C@H]2[C@H]3[C@H](O)[C@H](O)CC(=NO[C@@H](C)c4cc(-c5c(C)cc(C)cc5C)no4)[C@@H]3CC[C@H]2C1=O`, the composite z-score in [1] was 1.02; in [3], 0.685; in [4], 0.224; in test [5] it was -0.525; in test [6], -0.0799; in [7], -0.0146. Also, the composite z-score in [8] was -0.177; in [9], 0.952; in test [10], 1.02; in the test with Albumin (Bos taurus) it was 0.581; in test [12] it was 0.051; in [13], -0.0562. The composite z-score in test [14] was found to be 0.465; in test [15] it was 1.11; in test [16], 0.693; in the test with Sam68 (KHDRBS1) it was 1.3; in test [17] it was 0.333; in test [18], 1.02. Further, the z-score in test [2] was -0.946. Also, the composite Z-score in test [11] is -0.0662 (inactive).
